Source: PubChem
CHO-K1 Ca PAM = nonselective activator or artifact in parental CHO-K1 calcium assay. AID 602247. activation, % at 3 µM. 360,000 compounds, 0.02% hits. ATP EC20, Fluo-8 calcium fluorescence; 0% at ATP EC20, 100% at ATP max;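 active = activation above the run cutoff, the mean activation of all test compounds plus 3 SD, cut at about 40% in these data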;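 note: peak over basal fluorescence ratio in a 140 s read after ATP addition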
M1 PAM = positive allosteric modulators of human M1 muscarinic receptor. 360,000 compounds, 0.088% hits. activation, % at 3 µM. CHO-K1 hM1, Fluo-8 calcium fluorescence, ACh EC20; 0% = ACh EC20, 100% = maximal ACh; in the data active = activation above about 19%, passing the limit was not always enough
Target sequence (P11229 whole entry, looked up): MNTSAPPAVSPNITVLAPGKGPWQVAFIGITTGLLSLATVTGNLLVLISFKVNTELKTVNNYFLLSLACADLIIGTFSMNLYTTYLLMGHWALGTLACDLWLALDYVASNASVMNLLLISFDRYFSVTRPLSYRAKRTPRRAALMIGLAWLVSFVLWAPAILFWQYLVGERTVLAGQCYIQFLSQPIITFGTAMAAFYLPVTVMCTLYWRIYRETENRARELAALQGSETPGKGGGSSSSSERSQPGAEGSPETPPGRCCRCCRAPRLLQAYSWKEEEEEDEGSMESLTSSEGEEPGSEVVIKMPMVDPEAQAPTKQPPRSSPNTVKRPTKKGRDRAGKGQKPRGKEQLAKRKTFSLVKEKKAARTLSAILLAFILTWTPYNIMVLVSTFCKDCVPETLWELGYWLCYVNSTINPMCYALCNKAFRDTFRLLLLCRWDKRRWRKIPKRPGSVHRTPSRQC
CHRM1 antagonist = human CHRM1 antagonism | P11229 | CHO-K1 hM1, Fluo-8 calcium fluorescence, ACh EC80 antagonist | inhibition, % at 3 µM | 360,000 compounds, 1.3% hits | AID 588852;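 active = percent inhibition above its own plate's cutoff, namely the mean of that plate's compound wells plus 3 SD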;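 note: peak over basal fluorescence ratio during 140 s after agonist addition; 0% = ACh EC80 plus DMSO and 100% = DMSO alone without agonist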
CHO-K1 Ca antag = M1 antagonist counterscreen hit in parental CHO-K1 cells | 360,000 compounds, 0.6% hits | ATP-induced calcium, Fluo-8 fluorescence | inhibition, % at 3 µM | AID 602250;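 active = inhibition above a per-plate cutoff, the plate's mean sample inhibition plus 3 SD, cut at about 24% in these data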;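 note: 0% = DMSO plus EC80 ATP and 100% = DMSO alone without ATP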
M1 ag = activates human CHRM1 receptor | P11229 | CHO-K1 hM1, Fluo-8 calcium fluorescence, agonist mode; 0% DMSO, 100% acetylcholine EC100 | activation, % at 3 µM | 360,000 compounds, 0.33% hits | AID 588814;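 active = activation above the run's mean compound activation plus 3 SD, cut at about 16% in these data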;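 note: peak over basal fluorescence ratio within a 140 s kinetic read after compound addition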
CHO-K1 Ca ag = counter-screen for M1 agonists: effect in parental CHO-K1 cells. Fluo-8 calcium fluorescence; scaled to maximal ATP response, vehicle zero. activation, % at 3 µM. 360,000 compounds, 0.48% hits. AID 602248; in the data active = activation above about 15%;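 note: untransfected CHO-K1 host cells lacking M1 receptor as counterscreen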
The depositor's hits bear a star; nt = not tested or not shown. An excerpt weighted towards active compounds, which were near 2.3% of everything screened.

SMILES	CHO-K1 Ca PAM	M1 PAM	CHRM1 antagonist	CHO-K1 Ca antag	M1 ag	CHO-K1 Ca ag
CC(C)CCNC(=O)Nc1ccc2c(c1)N(C)C(=O)CS2	-7.8	-11.0	32.9*	21.1	0.0	1.4
O=C(O)c1ccc(NC(=O)C2(c3ccccc3)CCCC2)cc1	10.2	1.4	5.4	-8.2	-0.8	0.3
Cc1ccc(N/C(N)=N/c2nc(C)cc(N3CCCCC3)n2)c(C)c1	3.6	-31.7	33.7*	25.2*	-10.3	10.5
Cc1ccc(N2CCN(C(=S)Nc3ccccc3)CC2)cc1	2.9	-3.0	-0.8	4.2	-6.5	22.2*
Cc1cn([C@H]2C[C@H](O)[C@@H](/C=C/C(=O)NCCc3ccc4c(c3)OCO4)O2)c(=O)[nH]c1=O	14.3	7.1	-35.0	-21.5	6.4	0.8
CCN1CC(c2ccccc2)C(c2ccc(Cl)cc2)=N1 (stereo not drawn)	8.2	-7.2	-1.1	-5.9	-11.0	0.1
O=C(Cc1ccc(F)cc1)N/N=C/c1ccncc1	-3.2	1.7	-5.8	10.8	-5.1	-0.1
Cc1sc2ncnc(N3CCC(C(=O)NNC(=O)COc4ccccc4F)CC3)c2c1C	8.1	-12.4	11.7	-6.7	5.4	8.9
CCOc1ccc(S(=O)(=O)N(C)c2ccc(OCC(=O)NCc3ccc(C(=O)OC)cc3)cc2)cc1	-15.7	-7.8	17.8	-8.9	-1.8	3.9
COc1ccc(-c2cc(=O)c3ccc(O)cc3o2)cc1	10.4	24.1*	-22.9	1.0	0.7	-0.3
O=C(O)CC1Cc2ccccc2C1C(=O)O (stereo not drawn)	3.2	10.1	-12.3	-3.9	-0.1	0.6
CCc1cccc(NS(=O)(=O)c2c(C)nc3sc(CC)nn3c2=O)c1	3.4	-29.2	72.6*	0.9	-8.7	2.2
COc1ccc(Cn2c(C)nnc2-c2cnn(C)c2N)cc1	-12.1	-3.3	16.6	0.7	-1.1	0.2
COc1ccccc1C(CNC(=O)c1cccc(S(=O)(=O)N2CCCc3ccccc32)c1)N(C)C (stereo not drawn)	-10.1	-31.4	100.6*	-2.9	-8.6	1.4
COc1ccc([N+](=O)[O-])c(OC)c1C(=O)NC(=O)Nc1c(F)cc(F)cc1F	13.3	6.0	-4.0	-14.7	-3.5	-0.1
Cc1cc(C)c(NN=c2c(=O)c3ccccc3c2=O)c(C)c1	-4.6	-26.6	34.5*	10.6	-11.0	-0.1
Cc1ccc2c(c1)N(CC(=O)NCCCN1C(C)CCCC1C)C(=O)c1cccnc1O2 (stereo not drawn)	14.2	1.0	-11.2	-5.8	-12.2	0.7
COc1ccc(C#Cc2ccc3c(c2)O[C@@H](CN(C)C(=O)Nc2cccc(OC)c2)[C@H](C)CN([C@@H](C)CO)S3(=O)=O)cc1	-6.3	-11.6	4.0	13.2	-3.5	1.4
CN(C)C1(CNC(=S)Nc2ccccc2C(F)(F)F)CCCCC1	15.2	-6.0	5.9	-7.3	50.0*	1.6
Cc1nn(-c2ccccc2)cc1/C=N/NC(N)=S	11.2	30.5*	-6.6	-0.2	4.6	0.2
C/C(=N\N1C(=O)CSC1=S)c1ccc(Br)cc1	7.4	0.5	1.0	4.2	-5.6	18.9*
COc1ccc2[nH]c(=O)c(CN(C(=O)c3ccco3)C3CCCCC3)cc2c1	-2.2	1.8	-10.5	-3.9	-4.1	0.5
CCCc1ncc(C(O)(c2ccccc2)c2ccc(C)cc2)n1C (stereo not drawn)	25.2	-24.6	94.6*	-8.6	-7.7	2.4
Cc1nc2cc(Cl)c(Cl)cc2n1CCCO	17.2	5.2	-4.9	-5.3	-7.3	1.4
O=C(NNC(=S)NC(=O)c1ccc(F)cc1)c1ccncc1	4.8	-4.2	1.1	-4.0	-0.8	1.4
COc1ccc(C(CNC(=O)c2cc3c(s2)CCC(C)C3)N2CCCC2)cc1 (stereo not drawn)	22.5	-5.3	-1.3	-11.0	-8.3	1.0
CC(=O)N1CCc2cc(Br)cc(S(=O)(=O)N3CCCCCC3)c21	6.3	-0.3	-11.3	4.9	-1.0	0.7
CSCC(=O)NS(=O)(=O)c1ccc(C)cc1	-16.6	-12.1	20.5	28.1*	-2.4	-0.4
O=S1(=O)N=C(N2CCCc3ccccc32)c2ccccc21	4.8	0.4	-1.1	-10.3	-4.7	-0.1
